Among the data in PubChem BioAssay (EPA / NIEHS) are AC50 and outcome values, retold here.

Values joined by “and” are separate entries in the source; they are usually repeats but may differ in a detail not shown here. Equal entries are not always repeated. A structure can be active in one record and inactive in another. Active and inactive are the calls of the source. Rule for the calls: active = hit-call score of the fitted dose curve at least 0.9, where 1 is the maximum; inactive = score below 0.9.

Read-out in this assay: Interleukin 17F (IL17F), IL17F (gene 112744)
Description: BSK_BT_xIL17F: BioMAP Diversity Plus: BT Assay for Interleukin 17F (IL17F) Biomarker Activity (AID 2284243). The following applies: primary human B cells with PBMC. The procedure:
BSK_BT is a cell-based, multiplexed-readout assay that uses B cell and peripheral blood mononuclear cells, a human vascular primary cell co-culture, with measurements taken at 24 hours after chemical dosing in a microplate: 96-well plate.BSK_BT_xIL17F is an assay component measured in the BSK_BT assay. It measures secreted IL-17F related to regulation of gene expression using LumineX xMAP technology.Data from the assay component BSK_BT_xIL17F was analyzed at the endpoint, BSK_BT_xIL17F, in the positive analysis fitting direction relative to DMSO as the negative control and baseline of activity. Using a type of cytokine quantitation reporter, gain or loss-of-signal activity can be used to understand protein changes. To generalize the intended target to other relatable targets, this assay endpoint is annotated to the 'cytokine' intended target family, where the subfamily is 'interleukins'.
The levels of cell surface (or secreted, indicated by the prefix "s") biomarker endpoints were measured by ELISA. Overt cytotoxicity to cells in confluent adherent cultures (all systems other than the BT system) was assessed by measuring total protein levels using sulforhodamine B (SRB) staining in parallel cultures at the time of biomarker measurements, indicated as SRB endpoints. For proliferation assays for adherent cell types, individual cell types are cultured at sub-confluence and relative cell numbers quantified by SRB staining at time points optimized for each system (48 h: 3C and CASM3C systems; 72 h: BT and HDF3CGF systems; 96 h: SAg system). SRB was performed by staining cells with 0.1% SRB after fixation with 10% TCA and reading wells at 560 nm.Viability and proliferation of PBMC (T cells) was quantified by Alamar Blue reduction for the SAg and BT systems. For PBMC viability (referred to as PBMC Cytotoxicity within the assay endpoint names), cells were plated (75,000/well in a 96-well plate) and then chemical samples added for 1 h before addition of activators, SEB and TSST-1 (20 ng/mL final concentration each). Cells were incubated for 90 h. Then, Alamar Blue (20 uL/well) (Invitrogen, Cat DAL1100) was added for 6 h, and the plates were read with a fluorescence microplate reader at 546/580 nm (excitation/emission). For PBMC proliferation, cells were plated and activated as above but incubated for only 16 h prior to addition of Alamar Blue. Plates were read after 6 h.
Broadly, the AC50 is the midpoint of the concentration-response curve, whichever way the signal moves. Consider `C=CC(=O)OCC(CC)(COC(=O)C=C)COC(=O)C=C`, for which the AC50 was 1.87 µM (active).
Consider `CC(O)C(F)(F)C(F)(F)F` (centres undefined), for which the outcome was inactive.
On the same count and under the same terms, for `CCOP(=S)(OCC)SCS(=O)(=O)CC` the value was “inactive”; for `COP(=O)(O)OC`, “inactive”.
`CCOP(=S)(NC(C)C)Oc1ccccc1C(=O)OC(C)C` (centres undefined): the AC50 was 28.7 µM (active).
As for `CCOP(=S)(S)OCC`, the result was inactive.
Same read-out and setting: for `NC(=O)C(F)(F)C(F)(F)F` the value was “inactive”.
Turning to `CCCCC(CC)COP(=O)(Oc1ccccc1)Oc1ccccc1` (centres undefined), the concentration at half-maximal activity (AC50) was 20 µM (active).
For the molecule `O=C(O)C(F)(F)OC(F)(F)C(F)(F)OC(F)(F)F`, the result was inactive.
As to `CCCCC(CC)COC(=O)c1c(Br)c(Br)c(Br)c(Br)c1C(=O)OCC(CC)CCCC` (centres undefined), the result was inactive.
As for `COC(=O)C(F)(F)C(F)(F)OC(F)(C(F)(F)F)C(F)(F)OC(F)=C(F)F` (centres undefined), the outcome was inactive.
Regarding `N#Cc1c(-c2ccc(Cl)cc2)[nH]c(C(F)(F)F)c1Br`, the AC50 is 1.63 µM (active).
Turning to `O=C(O)C(F)(OC(F)(F)C(F)(F)C(F)(F)F)C(F)(F)F` (centres undefined), the outcome was inactive.
On the same count and under the same terms, for `OCC(F)(F)OC(F)(F)C(F)(F)OC(F)(F)CO` the value was “inactive”.
Still for that read-out and setting: for `CCCCOCCOP(=O)(OCCOCCCC)OCCOCCCC` the value was “inactive”.
On to `O=S1(=O)OCC2C(CO1)C1(Cl)C(Cl)=C(Cl)C2(Cl)C1(Cl)Cl` (centres undefined), for which the AC50 is 28.3 µM (active).
Still for that read-out and setting: for `OCC(F)(F)OC(F)(F)C(F)(F)OC(F)(F)C(F)(F)OC(F)(F)CO` the value was 22.8 µM (active) and 20.7 µM (active).
With `O=C(O)C(F)(F)C(F)(F)C(=O)O`, the outcome was inactive.
Consider `O=P(OCC(Br)CBr)(OCC(Br)CBr)OCC(Br)CBr` (centres undefined), for which the AC50 is 27.7 µM (active).
In the case of `CCOP(=S)(OCC)SCn1nnc2ccccc2c1=O`, the AC50 was 24 µM (active).
On to `c1ccc2c(c1)sc1ccccc12`, for which the outcome was inactive.
Still for that read-out and setting: for `O=C(O)C(F)(F)OC(F)(F)C(F)(F)OC(F)(F)C(=O)O` the value was “inactive”.
As to `OCC(F)(F)OC(F)(F)C(F)(F)OC(F)(F)C(F)(F)OC(F)(F)F`, the AC50 is 30 µM (active) and 22.2 µM (active).
Still for that read-out and setting: for `Cc1ccc2c(c1N)C(=O)c1ccccc1C2=O` the value was 20 µM (active); for `CC(C)(C)c1ccccc1OP(=O)(Oc1ccccc1)Oc1ccccc1`, 29 µM (active).
`CC(C)Nc1ccc(Nc2ccccc2)cc1`: the AC50 is 4.55 µM (active).
`FC(F)(F)C(F)(C(F)(F)F)C(F)(F)C(F)(F)CC1CO1` (centres undefined): the result was inactive.
On to `O=S(=O)(F)C(F)(F)C(F)(F)C(F)(F)C(F)(F)C(F)(F)C(F)(F)C(F)(F)C(F)(F)F`, for which the outcome was inactive.
The same measure, in the same setting: for `CC(Cl)CN(C)C` (centres undefined) the value was “inactive”.
For `ClC(Cl)=C(c1ccc(Cl)cc1)c1ccccc1Cl`, the AC50 was 32.2 µM (active).
Regarding `CCOP(=S)(OCC)SCSc1ccc(Cl)cc1`, the result was inactive.
Still for that read-out and setting: for `Nc1ccc([N+](=O)[O-])cc1Cl` the value was “inactive”.
Regarding `O=C(O)C=CC(F)(C(F)(F)F)C(F)(F)F`, the outcome was inactive and the AC50 is 0.219 µM (active).
For `N#Cc1cc([N+](=O)[O-])ccc1N`, the result was inactive.
`C=CC(=O)OCC(F)(F)C(F)F`: the AC50 was 12.4 µM (active) and 21.8 µM (active).
As to `O=c1ssc(Cl)c1Cl`, the AC50 was 6.3 µM (active).
In the case of `COP(N)(=S)OC`, the outcome was inactive.
As to `Cc1c([N+](=O)[O-])cc2c(c1[N+](=O)[O-])C(C)(C)CC2(C)C`, the AC50 is 20 µM (active).
